Test results: PubChem BioAssay AID1347414 (National Center for Advancing Translational Sciences (NCATS), 2020)
Inconclusive results are not listed. A call without a number means that no potency is given here. The source made the active and inactive calls. The call rests on the fitted dose curve; in most records, active means well fitted inhibition curve with a large enough effect; inconclusive means small, poorly fitted or top-dose-only effect; inactive means no such curve, though single readings can be large or run the other way.

Test: qHTS to identify inhibitors of the type 1 interferon - major histocompatibility complex class I in skeletal muscle: Secondary screen by immunofluorescence; further: nearly all actives have a fitted effect of over 70% in size
Settings: C25cl48 myoblasts, IFN-b induced HLA-ABC immunofluorescence, 24 h, Viability; series mostly up to 49.8 µM
Summary of the method: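 HLA-ABC immunofluorescence, with nuclear and cell-body stains, was quantified by laser scanning cytometry. Read-out followed 24 h of IFN-beta (4.0 ng/ml) stimulation of C25cl48 human myoblasts with compounds titrated 1:3 over 11 points from 50 uM, with ruxolitinib as inhibitor control.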
Potency means the concentration at half of the fitted maximal effect.

Row | Compound | Potency
1 | Cc1cc(O)c(-c2ccc([C@@H](C)CN(C)C)cc2)c2c1[nH]c(=O)c1sccc12 | inactive
2 | COC(=O)Nc1nc2ccc(C(=O)c3ccc(F)cc3)cc2[nH]1 | inactive
3 | CC[C@@]1(O)C(=O)OCc2c1cc1n(c2=O)Cc2c-1nc1cc(F)c(C)c3c1c2[C@@H](N)CC3 | inactive
4 | CCc1c(-c2ccccc2C)nc2c(C#N)c[nH]n2c1=O | inactive
5 | CC(=O)NCC(=O)N1[C@@H]2CC[C@H]1c1ccc(Nc3ncc(C(F)(F)F)c(NC4CCC4)n3)cc12 | inactive
6 | CC(C)(C)c1ccc(S(=O)(=O)/C=C/C#N)cc1 | 3.24 µM (active)
7 | CCS(=O)(=O)N1CC(CC#N)(n2cc(-c3ncnc4[nH]ccc34)cn2)C1 | inactive
8 | C[C@H]1C[C@@H]2[C@H]([C@@H](O)C[C@@]3(C)[C@H]2CC[C@]3(O)C(=O)CO)[C@@]2(C)C=CC(=O)C=C12 | inactive
9 | CN1CCC(c2c(O)cc(O)c3c(=O)cc(-c4ccccc4Cl)oc23)C1CO (configuration not stated) | inactive
10 | COc1cccc2c1C(=O)c1c(O)c3c(c(O)c1C2=O)C[C@@](O)(C(=O)CO)C[C@@H]3O[C@H]1C[C@H](N)[C@@H](O)[C@H](C)O1 | inactive
11 | COC1CC(C(=O)c2ccc3c(N)ncc(-c4ccc(-c5cnn(C)c5)cc4)c3n2)C1 (configuration not stated) | inactive
12 | COc1ncc(Nc2ncc(C(C)N3CCN(S(C)(=O)=O)CC3)cc2-c2nc(C)nc(N)n2)cc1F (configuration not stated) | inactive
13 | C[C@@]12O[C@@H](C[C@]1(O)CO)n1c3ccccc3c3c4c(c5c6ccccc6n2c5c31)CNC4=O | inactive
14 | O=c1[nH]c2cc(Cl)ccc2c(O)c1-c1ccc(Oc2ccccc2)cc1 | inactive
15 | Cc1cnc(Nc2ccc(N3CCN(C)CC3)cc2)nc1Nc1cccc(S(=O)(=O)NC(C)(C)C)c1 | 20.5 µM (active)
16 | CC1(COc2ccc3c(c2)ncn3-c2ccc3cccc(N4CCC(N)CC4)c3n2)COC1 | 7.26 µM (active)
17 | CCc1c2c(nc3ccc(O)cc13)-c1cc3c(c(=O)n1C2)COC(=O)[C@]3(O)CC | inactive
18 | CC(=O)OCC(=O)[C@@]12OC(C)(C)O[C@@H]1C[C@H]1[C@@H]3C[C@H](F)C4=CC(=O)C=C[C@]4(C)[C@@]3(F)[C@@H](O)C[C@@]12C | inactive
19 | CS(=O)(=O)N1CCC(NC(=O)c2[nH]ncc2NC(=O)c2c(Cl)cccc2Cl)CC1 | inactive

Row | Compound | Potency
20 | CC1=C(CO)C(=O)O[C@@H]([C@@H](C)[C@H]2CC[C@H]3[C@@H]4C[C@H]5O[C@]56[C@@H](O)C=CC(=O)[C@]6(C)[C@H]4CC[C@]23C)C1 | 2.05 µM (active)
21 | COC(=O)C[C@](O)(CCCC(C)(C)O)C(=O)O[C@@H]1C(OC)=C[C@]23CCCN2CCc2cc4c(cc2[C@H]13)OCO4 | inactive
22 | COc1nnc2ccc(N3CCC(c4ccc(OCCN5CCN(C)C(=O)[C@H]5C)cc4)CC3)nn12 | inactive
23 | Nc1nc(Nc2ccc(S(N)(=O)=O)cc2)nn1C(=O)c1c(F)cccc1F | inactive
24 | Cn1cc(CNCC2CCN(c3ncc(C(=O)NO)cn3)CC2)c2ccccc21 | inactive
25 | COc1cccc2c1C(=O)c1c(O)c3c(c(O)c1C2=O)C[C@@](O)(C(=O)CO)C[C@@H]3O[C@H]1C[C@H](N)[C@H](O)[C@H](C)O1 | inactive
26 | CC(C)C[C@H](NC(=O)[C@H](Cc1ccccc1)NC(=O)c1cnccn1)B(O)O | inactive
27 | CC[C@@]1(O)C(=O)OCc2c1cc1n(c2=O)Cc2cc3cc(O)ccc3nc2-1 | inactive
28 | O=C(/C=C/c1cccc(S(=O)(=O)Nc2ccccc2)c1)NO | inactive
29 | NC(=O)c1cnc2[nH]ccc2c1NC1C2CC3C[C@H]1CC(O)(C3)C2 (some centres not stated) | inactive
30 | COC(=O)N[C@@H](C)CNc1nccc(-c2cn(C(C)C)nc2-c2cc(Cl)cc(NS(C)(=O)=O)c2F)n1 | inactive
31 | CCOC(=O)N1CCN(/[N+]([O-])=N/Oc2ccc([N+](=O)[O-])cc2[N+](=O)[O-])CC1 | 14.5 µM (active)
32 | CC(=O)Nc1ccc([C@H](C)C(=O)Nc2ncc(C(C)C)s2)cc1 | inactive
33 | CCN(CC)CCOc1ccc(Nc2ncc3cc(-c4c(Cl)cccc4Cl)c(=O)n(C)c3n2)cc1 | 9.13 µM (active)
34 | CN(C)c1ccc(C(=O)NCCCCCCC(=O)NO)cc1 | inactive
35 | C=C1C(=O)O[C@@H]2[C@H]3O[C@]3(C)CCC=C(C)CC[C@@H]12 | 8.14 µM (active)
36 | COCCN1CCN(Cc2ccc(-c3n[nH]c4c3C(=O)c3c(NC(=O)NN5CCOCC5)cccc3-4)cc2)CC1 | 20.5 µM (active)
37 | CCOc1cc2ncc(C#N)c(Nc3ccc(F)c(Cl)c3)c2cc1NC(=O)/C=C/CN(C)C | 16.2 µM (active)
